# Inconclusive results are not listed. Entries that show only a call come without a potency. Values without a mark were called inactive. Activity calls are given as the source filed them. Unless noted, calls come from the whole dose curve; as a rule, active = well fitted curve in the direction sought with a large enough effect; inconclusive = small, poorly fitted or top-dose-only effect, or another doubt; inactive = no such curve, though single readings can be large; an effect the other way counts as inactive or inconclusive.
# Legend:
# [1] = qHTS for Hypoxia signaling pathway (HIF-1) antagonists against the NCATS CANVASS Library (AID 1347374);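 note: HRE-bla ME-180 cells stimulated with cobalt chloride to stabilize HIF-1alpha; nearly all actives have a fitted effect of over 60% in size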
# Method in brief: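 HRE-bla ME-180 cells in medium with 0.5% dialyzed FBS received compounds (11-point series) plus CoCl2 (60 uM addition stock) for 17 hrs at 37C. Beta-lactamase activity read with CCF4 (405 nm ex, 460/530 nm em); CellTiter-Glo viability measured in same wells.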
# [2] = Secretion counterscreen for inhibitors of the SERCaMP assay screened against the NCATS CANVASS Library (AID 1347390);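 note: light from luciferase secreted into medium read as a measure of general secretion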
# Method in brief: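 SH-SY5Y cells expressing constitutively secreted GLuc, 1000 cells/well, attached 4 h at 37C, then exposed to compounds (0.001 - 77 uM, 11-pnt series) for 20 h. Coelenterazine added; luminescence read to flag secretory-pathway interferers.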
# [3] = qHTS for inhibitors of ER calcium dysfunction: SERCaMP assay screened against the NCATS CANVASS Library (AID 1347393);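 note: lower secreted reporter signal means inhibitor of ER calcium depletion; nearly all actives have a fitted effect of over 40% in size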
# Method in brief: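 Thapsigargin-induced ER calcium depletion drives GLuc-SERCaMP secretion from SH-SY5Y cells; compounds given 16 h beforehand were scored by lowered coelenterazine luminescence after 4 h challenge.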
# [4] = S16 Schwann cell PMP22 intronic element beta-lactamase assay (AID 624044; calls by dose curve; note: potency is the fitted concentration of half-maximal effect; nearly all actives have a fitted effect of over 15% in size)
# Method in brief: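 Rat S16 Schwann cells with beta-Lac driven by a PMP22 intronic element, compound-treated 24 h at 37 °C. LiveBLAzer FRET B/G read: 460 nm normalized to potassium clavulanate vs DMSO; 535 nm FRET as viability; concentration-effect curves classified.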
# [5] = biological target: Luciferin 4-monooxygenase (Photinus pyralis) (UniProt P08659); test: Biochemical firefly luciferase enzyme assay for NPC (AID 624030);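 note: purified P. pyralis luciferase at 10 nM with luciferin and ATP substrate; nearly all actives have a fitted effect of over 70% in size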
# Chain of Luciferin 4-monooxygenase (Photinus pyralis) (P08659 whole entry, looked up): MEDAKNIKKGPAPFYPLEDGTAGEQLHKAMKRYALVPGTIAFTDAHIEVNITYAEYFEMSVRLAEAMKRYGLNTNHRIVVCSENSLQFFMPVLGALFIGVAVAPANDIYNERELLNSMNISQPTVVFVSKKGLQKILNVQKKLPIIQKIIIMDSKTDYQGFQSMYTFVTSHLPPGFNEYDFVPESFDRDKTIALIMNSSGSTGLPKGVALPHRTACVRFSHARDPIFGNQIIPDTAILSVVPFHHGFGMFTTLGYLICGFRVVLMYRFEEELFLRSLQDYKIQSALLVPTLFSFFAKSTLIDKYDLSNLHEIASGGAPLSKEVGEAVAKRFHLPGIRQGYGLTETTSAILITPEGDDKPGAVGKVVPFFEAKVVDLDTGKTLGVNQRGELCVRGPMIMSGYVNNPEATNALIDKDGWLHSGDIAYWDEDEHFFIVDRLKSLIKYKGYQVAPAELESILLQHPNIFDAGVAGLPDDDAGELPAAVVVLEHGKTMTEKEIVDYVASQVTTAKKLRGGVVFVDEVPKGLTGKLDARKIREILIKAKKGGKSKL
# Method in brief: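 Direct inhibition of firefly luciferase enzyme (10 nM final, 50 mM Tris Acetate) assessed by luminescence within 5 minutes. Percent activity scaled between DMSO and PTC124 positive control, with concentration-effect curves classified by fit quality and response.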
# [6] = Cell Viability - BJ (AID 421; calls by dose curve;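 note: potency is the fitted concentration of half-maximal effect; cells exposed to compound for 40 hours at 37 °C before readout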); conditions: BJ fibroblast viability, qHTS
# Method in brief: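 Cytotoxicity in human BJ foreskin fibroblasts is scored as loss of cellular ATP after a 40-hour exposure, measured by luciferase luminescence. Controls are DMSO and 100 uM tamoxifen.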
# [7] = Cell Viability - Jurkat (AID 426;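 active = dose-dependent loss of cell ATP signal giving a full or clear fitted curve, ranked by lower potency value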; note: potency is the fitted concentration of half-maximal effect); conditions: qHTS
# Method in brief: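 Jurkat (Clone E6-1) cells, 5000/well in complete medium, exposed to compounds for 40 hr at 37C; intracellular ATP measured by CellTiter-Glo luminescence after 20 min at room temperature. AC50 from Hill fits.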
# [8] = Cell Viability - Hek293 (AID 427;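 active = compounds whose dose-response curve shows a full or clear partial loss of cell viability, called from curve shape rather than a numeric limit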;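 note: potency is the fitted concentration of half-maximal effect; cells exposed to compound for 40 hours at 37 °C before reading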); conditions: qHTS
# Method in brief: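 qHTS, human embryonic kidney (adenovirus-transformed) cells; 40 hr cpd, 37 °C; CellTiter-Glo ATP luminescence. Norm: DMSO = 0, 100 uM tamoxifen = 100% inhibition. Hill-fit AC50.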
# [9] = Cell Viability - HepG2 (AID 433; calls by dose curve;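 note: potency is the fitted concentration of half-maximal effect; potency for ATP loss meaning cytotoxicity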); conditions: qHTS
# Method in brief: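 HepG2 hepatocellular carcinoma cells (1500/well) were treated with compounds for 40 h at 37 °C in complete medium; intracellular ATP was read by CellTiter-Glo luminescence. Data were normalized to DMSO and 100 uM tamoxifen, and AC50 came from Hill fits.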
# [10] = Cell Viability - MRC5 (AID 434; calls by dose curve;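 note: potency is the fitted concentration of half-maximal effect; potency reflects cytotoxicity seen as loss of intracellular ATP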); conditions: MRC5 lung fibroblast viability, qHTS
# Method in brief: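 qHTS cytotoxicity in human lung fibroblast MRC5 cells; 40 hr treatment, 37 °C; cellular ATP by luciferase luminescence; DMSO = 0%, 100 uM tamoxifen = 100% inhibition; Hill-fit AC50.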
# [11] = Cell Viability - SK-N-SH (AID 435; calls by dose curve;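 note: potency is the fitted concentration of half-maximal effect; compound exposure lasted 40 h at 37 °C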); conditions: SK-N-SH neuroblastoma cell viability qHTS
# Method in brief: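 SK-N-SH human neuroblastoma cells (1500/well) were exposed to compounds in complete medium for 40 h at 37 °C, and intracellular ATP was then measured by CellTiter-Glo luminescence. AC50 was taken from Hill fits, normalized to DMSO and 100 uM tamoxifen.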
# [12] = Cell Viability - N2a (AID 540); conditions: N2a mouse neuroblastoma cell viability; at 92.2 µM (top of the series); note: nearly all actives have a fitted effect of over 45% in size
# Method in brief: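 Mouse neuroblastoma N2a cells, 1500/well, exposed to compounds 40 h at 37 °C in complete medium. Viability measured as cellular ATP by CellTiter-Glo luminescence; AC50 from Hill fits of concentration-response.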
# [13] = Cell Viability - NIH 3T3 (AID 541); conditions: NIH 3T3 cell viability, qHTS; at 92.2 µM (top of the series); note: nearly all actives have a fitted effect of over 25% in size
# Method in brief: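 Mouse NIH 3T3 fibroblasts, 1000 cells/well, rested 5 hr at 37 °C, then exposed to compound for 40 hr at 37 °C in complete medium. Viability read as intracellular ATP by CellTiter-Glo luminescence; AC50 from Hill-equation fits of concentration-response data.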
# [14] = Cell Viability - HUV-EC-C (AID 542); note: nearly all actives have a fitted effect of over 35% in size
# Method in brief: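 HUV-EC-C human vascular endothelial cells, 1000/well, exposed to compound for 40 hr at 37 °C in complete medium. Intracellular ATP was read by CellTiter-Glo luminescence. AC50 came from Hill-equation fits of concentration-response data.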
# [15] = Cell Viability - H-4-II-E (AID 543); note: nearly all actives have a fitted effect of over 35% in size
# Method in brief: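 Rat hepatoma H-4-II-E cells, 1500 per well, treated 40 h at 37 °C in complete medium. Cellular ATP read by CellTiter-Glo luminescence; AC50 from Hill fits of concentration-response.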
# [16] = Cell Viability - SH-SY5Y (AID 544); note: nearly all actives have a fitted effect of over 55% in size
# Method in brief: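 SH-SY5Y human neuroblastoma cells (1500/well) incubated 5 h, then compound-treated 40 h at 37 °C in complete medium. Viability read as intracellular ATP by CellTiter-Glo luminescence after 20 min; AC50 from Hill-equation fits of qHTS concentration-response.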
# [17] = Cell Viability - Renal Proximal Tubule (AID 545); note: nearly all actives have a fitted effect of over 40% in size
# Method in brief: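 Primary rat renal proximal tubule cells (1000/well) were treated with compounds for 40 hr at 37 °C in complete medium. Intracellular ATP was measured by CellTiter-Glo luminescence, and AC50 values came from Hill-equation fits of concentration-response data.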
# [18] = qHTS Assay for Identification of Small Molecule Inducers of Hypoxia Response (AID 2120; active = well fitted curve in the direction sought with a large enough effect in the signal ratio, with a control signal flat, not every such curve was filed as active; the % refers to the signal ratio)
# Method in brief: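 HRE-bla ME-180 cells in Opti-MEM with 0.5% dialyzed FBS, pre-plated 4-5 h, then compound titration for 17 h at 37 degrees Celsius. CCF4 loaded 2.5 h at room temperature; 460/530 nm ratio gave %Activity and AC50 for induction.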
# [19] = biological target: Glutathione peroxidase 1 (Homo sapiens) (UniProt P07203); test: Primary qHTS Assay for Inhibitors of Recombinant Selenoprotein Glutathione Peroxidase 1 (GPX1) (AID 1845191); note: nearly all actives have a fitted effect of over 65% in size
# Chain of Glutathione peroxidase 1 (Homo sapiens) (P07203 whole entry, looked up): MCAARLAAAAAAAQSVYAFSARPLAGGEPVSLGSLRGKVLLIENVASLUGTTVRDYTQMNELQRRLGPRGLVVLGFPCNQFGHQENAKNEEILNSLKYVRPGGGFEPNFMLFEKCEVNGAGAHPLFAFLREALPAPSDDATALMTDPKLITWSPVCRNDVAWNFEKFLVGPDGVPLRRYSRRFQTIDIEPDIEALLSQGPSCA
# Method in brief: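 10 nM GPX1 + cpd, 30 min RT; start w/ 1 mM GSH, 0.5 mM cumene hydroperoxide, 0.5 mM NADPH, 100 nM GR, 0.01% BSA; buffer 50 mM Tris-HCl pH 7.5, 2 mM EDTA, 150 mM NaCl; Fl 340/450, 0 & 15 min.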
# [20] = biological target: Phospholipid hydroperoxide glutathione peroxidase GPX4 (Homo sapiens) (UniProt P36969); test: Primary qHTS Assay for Inhibitors of Recombinant Selenoprotein Glutathione Peroxidase 4 (GPX4) (AID 1845192); note: nearly all actives have a fitted effect of over 65% in size
# Chain of Phospholipid hydroperoxide glutathione peroxidase GPX4 (Homo sapiens) (P36969 whole entry, looked up): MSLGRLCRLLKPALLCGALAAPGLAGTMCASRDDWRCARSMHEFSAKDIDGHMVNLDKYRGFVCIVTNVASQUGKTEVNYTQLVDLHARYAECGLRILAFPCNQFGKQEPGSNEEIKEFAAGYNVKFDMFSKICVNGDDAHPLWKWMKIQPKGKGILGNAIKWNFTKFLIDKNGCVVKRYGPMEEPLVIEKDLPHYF
# Method in brief: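 NADPH consumption, followed by fluorescence at 340/450 nm between 0 and 15 min, reports GPX4 activity via coupled glutathione reductase (100 nM). Enzyme 200 nM was pre-exposed to compound 30 min; 0.5 mM cumene hydroperoxide and 1 mM GSH served as substrates.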
smiles,measurement,setting,value
NCCc1ccccc1,Potency,[1],inactive
same,Potency,[2],inactive
same,Potency,[3],inactive
COC(=O)C[C@](O)(CCCC(C)(C)O)C(=O)O[C@@H]1C(OC)=C[C@]23CCCN2CCc2cc4c(cc2[C@H]13)OCO4,Potency,[4],0.0891 µM (active)
Nc1ncnc2c1ncn2[C@@H]1O[C@H](COP(=O)(O)OP(=O)(O)OP(=O)(O)O)[C@@H](O)[C@H]1O,Potency,[5],inactive
Cc1ccccc1O,Potency,[6],> 92 µM
same,Potency,[7],> 92 µM
same,Potency,[8],> 92 µM
same,Potency,[9],> 92 µM
same,Potency,[10],> 92 µM
same,Potency,[11],> 92 µM
same,"activity change, negative = cytotoxicity",[12],4.57%
same,"activity change, negative = cytotoxicity",[13],8.87%
same,outcome,[14],inactive
same,outcome,[15],inactive
same,outcome,[16],inactive
same,outcome,[17],inactive
same,outcome,[18],inactive
same,Potency,[19],inactive
same,Potency,[20],inactive
